# Source: PubChem BioAssay (EPA / NIEHS)
# Inconclusive results are not listed. Calls of active or inactive are those of the source. The calls were made as follows, unless noted: active = hit-call score of the fitted dose curve at least 0.9, where 1 is the maximum; inactive = score below 0.9.
# Legend:
# [1] = ATG_CRE_CIS: Attagene CIS-FACTORIAL HepG2 Assay for human cAMP Responsive Element (CRE) binding protein 3 (AID 2282926); details: HepG2 CRE cis-reporter, Attagene multiplexed mRNA; actives raise or lower the signal
# Summary of the method: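 Endogenous transcription factor activity read via CRE-regulated reporter transcripts in transfected HepG2 cells. After 24 h exposure, RNA was reverse-transcribed, amplified, fluorescently labelled and sized by capillary electrophoresis; gain or loss fitted against DMSO.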
# [2] = target: Aryl hydrocarbon receptor (Homo sapiens) (UniProt P35869); test: ATG_Ahr_CIS: Attagene CIS-FACTORIAL HepG2 Assay for human Aryl Hydrocarbon Receptor (Ahr) (AID 2282930); details: HepG2 AhR cis-factorial reporter transcription; actives raise or lower the signal
# Sequence of Aryl hydrocarbon receptor (Homo sapiens) (P35869 whole entry, looked up): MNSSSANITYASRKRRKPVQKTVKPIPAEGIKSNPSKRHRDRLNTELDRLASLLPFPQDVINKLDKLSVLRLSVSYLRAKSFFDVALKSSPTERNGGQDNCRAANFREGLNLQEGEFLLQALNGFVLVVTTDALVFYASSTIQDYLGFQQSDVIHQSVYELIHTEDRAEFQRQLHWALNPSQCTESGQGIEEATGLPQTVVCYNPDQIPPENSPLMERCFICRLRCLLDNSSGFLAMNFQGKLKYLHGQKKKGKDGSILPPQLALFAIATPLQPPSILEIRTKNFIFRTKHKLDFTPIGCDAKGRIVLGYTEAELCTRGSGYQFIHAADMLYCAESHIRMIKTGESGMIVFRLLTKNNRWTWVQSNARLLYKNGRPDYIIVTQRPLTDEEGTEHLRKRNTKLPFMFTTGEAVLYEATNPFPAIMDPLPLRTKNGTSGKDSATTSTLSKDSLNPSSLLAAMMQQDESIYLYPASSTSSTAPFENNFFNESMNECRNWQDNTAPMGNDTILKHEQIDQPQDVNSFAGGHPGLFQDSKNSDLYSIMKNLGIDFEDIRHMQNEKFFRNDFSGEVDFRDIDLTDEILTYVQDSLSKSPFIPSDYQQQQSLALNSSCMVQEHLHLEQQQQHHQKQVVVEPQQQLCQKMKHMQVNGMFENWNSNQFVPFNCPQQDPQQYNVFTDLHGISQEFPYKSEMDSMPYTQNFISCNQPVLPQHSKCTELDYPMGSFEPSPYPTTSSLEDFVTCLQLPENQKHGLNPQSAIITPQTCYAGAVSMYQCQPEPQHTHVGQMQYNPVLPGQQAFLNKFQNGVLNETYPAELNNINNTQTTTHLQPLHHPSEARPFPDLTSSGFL
# Summary of the method: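 Following 24 h of chemical dosing, transfected HepG2 liver cells with cis-driven reporter units were lysed for RNA; reporter mRNA was quantified via RT-PCR and capillary electrophoresis, and responses fitted bidirectionally from DMSO.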
# [3] = target: Hepatocyte nuclear factor 3-beta (Homo sapiens) (UniProt Q9Y261); test: ATG_FoxA2_CIS: Attagene CIS-FACTORIAL HepG2 Assay for human Forkhead box A2 (FOXA2) (AID 2282942); details: HepG2 cis-reporter transcription factor activity, 24 h; actives raise or lower the signal
# Sequence of Hepatocyte nuclear factor 3-beta (Homo sapiens) (Q9Y261 whole entry, looked up): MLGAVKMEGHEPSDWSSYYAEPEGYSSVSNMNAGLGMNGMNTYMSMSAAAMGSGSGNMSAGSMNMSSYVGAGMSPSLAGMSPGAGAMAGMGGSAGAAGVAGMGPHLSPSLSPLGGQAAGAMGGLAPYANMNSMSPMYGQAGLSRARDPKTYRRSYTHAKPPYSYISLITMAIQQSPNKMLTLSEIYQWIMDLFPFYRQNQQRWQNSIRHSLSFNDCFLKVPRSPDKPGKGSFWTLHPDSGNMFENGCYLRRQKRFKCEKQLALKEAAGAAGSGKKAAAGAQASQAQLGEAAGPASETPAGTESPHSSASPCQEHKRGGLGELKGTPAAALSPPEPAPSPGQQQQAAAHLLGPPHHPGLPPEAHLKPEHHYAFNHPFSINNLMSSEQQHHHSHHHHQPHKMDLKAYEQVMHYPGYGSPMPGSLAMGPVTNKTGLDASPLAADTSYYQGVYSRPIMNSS
# Summary of the method: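 In transiently transfected human HepG2 cells, promoter-driven reporter mRNA levels after 24 h chemical exposure are determined via RT-PCR with capillary electrophoresis. DMSO serves as baseline for bidirectional fitting.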
# [4] = target: Paired box protein Pax-6 (Homo sapiens) (UniProt P26367); test: ATG_Pax6_CIS: Attagene CIS-FACTORIAL HepG2 Assay for human Paired Box 6 (PAX6) (AID 2282956); details: HepG2 CIS-FACTORIAL PAX6 reporter transcription, RNA readout; actives raise or lower the signal
# Sequence of Paired box protein Pax-6 (Homo sapiens) (P26367 whole entry, looked up): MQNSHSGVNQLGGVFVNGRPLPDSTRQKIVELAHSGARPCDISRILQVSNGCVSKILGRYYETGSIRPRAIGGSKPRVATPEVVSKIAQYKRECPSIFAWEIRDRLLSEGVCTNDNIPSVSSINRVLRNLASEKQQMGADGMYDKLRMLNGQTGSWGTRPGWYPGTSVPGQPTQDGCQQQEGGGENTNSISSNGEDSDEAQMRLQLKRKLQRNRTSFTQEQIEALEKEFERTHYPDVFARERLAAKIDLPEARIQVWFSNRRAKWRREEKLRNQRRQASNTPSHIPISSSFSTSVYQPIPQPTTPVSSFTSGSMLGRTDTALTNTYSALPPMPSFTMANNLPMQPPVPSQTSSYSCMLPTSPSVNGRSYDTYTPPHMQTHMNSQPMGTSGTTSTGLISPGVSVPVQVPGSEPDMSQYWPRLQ
# Summary of the method: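 DMSO-referenced bidirectional fits of reporter mRNA fluorescence; HepG2 with transient cis-promoter MRTUs, 24 h post-dose, RT-PCR plus capillary electrophoresis detection.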
# [5] = target: Transcription factor Sp1 (Homo sapiens) (UniProt P08047); test: ATG_Sp1_CIS: Attagene CIS-FACTORIAL HepG2 Assay for human Specificity Protein 1 (Sp1) (AID 2282961); details: HepG2 Sp1 cis-reporter transcription, actives raise or lower the signal
# Sequence of Transcription factor Sp1 (Homo sapiens) (P08047 whole entry, looked up): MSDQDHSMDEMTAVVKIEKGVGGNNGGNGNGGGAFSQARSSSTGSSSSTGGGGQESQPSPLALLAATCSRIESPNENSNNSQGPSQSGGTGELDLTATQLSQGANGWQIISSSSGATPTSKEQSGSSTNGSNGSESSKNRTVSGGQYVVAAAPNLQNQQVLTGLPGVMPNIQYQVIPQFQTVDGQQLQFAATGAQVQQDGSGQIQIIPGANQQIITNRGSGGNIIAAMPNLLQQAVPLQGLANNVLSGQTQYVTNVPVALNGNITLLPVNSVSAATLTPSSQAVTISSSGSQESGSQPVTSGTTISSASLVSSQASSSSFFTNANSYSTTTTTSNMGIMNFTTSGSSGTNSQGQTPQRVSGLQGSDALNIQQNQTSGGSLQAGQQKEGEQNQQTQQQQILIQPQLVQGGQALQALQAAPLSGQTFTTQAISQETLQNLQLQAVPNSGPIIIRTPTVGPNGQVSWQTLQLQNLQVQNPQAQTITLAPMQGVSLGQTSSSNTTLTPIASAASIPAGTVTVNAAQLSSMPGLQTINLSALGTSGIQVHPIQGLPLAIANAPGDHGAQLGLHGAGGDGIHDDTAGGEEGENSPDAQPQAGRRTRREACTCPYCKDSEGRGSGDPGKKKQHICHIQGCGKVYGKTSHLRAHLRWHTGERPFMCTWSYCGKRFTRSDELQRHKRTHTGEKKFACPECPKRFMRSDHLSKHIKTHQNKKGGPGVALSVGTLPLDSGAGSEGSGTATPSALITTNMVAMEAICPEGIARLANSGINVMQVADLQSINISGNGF
# Summary of the method: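 Sp1-driven reporter mRNA, read as capillary electrophoresis fluorescence after RT-PCR, in transiently transfected HepG2 cells dosed for 24 h; signal change in either direction relative to DMSO.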
# [6] = ATG_SREBP_CIS: Attagene CIS-FACTORIAL HepG2 Assay for human Sterol Regulatory Element Binding (SREBP) (AID 2282962); details: HepG2 Attagene cis-factorial SREBP reporter, mRNA; actives raise or lower the signal
# Summary of the method: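 In this cis-format assay, HepG2 liver cells express reporters controlled by promoter elements responsive to native transcription factors. Exposure lasts 24 h; reporter mRNA fluorescence from capillary electrophoresis gives the signal, fitted bidirectionally against DMSO.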
# [7] = target: Signal transducer and activator of transcription 3 (Homo sapiens) (UniProt P40763); test: ATG_STAT3_CIS: Attagene CIS-FACTORIAL HepG2 Assay for human Signal Transducer and Activator of Transcription 3 (STAT3) (AID 2282963); details: HepG2, Attagene cis-factorial STAT3 reporter transcription; actives raise or lower the signal
# Sequence of Signal transducer and activator of transcription 3 (Homo sapiens) (P40763 whole entry, looked up): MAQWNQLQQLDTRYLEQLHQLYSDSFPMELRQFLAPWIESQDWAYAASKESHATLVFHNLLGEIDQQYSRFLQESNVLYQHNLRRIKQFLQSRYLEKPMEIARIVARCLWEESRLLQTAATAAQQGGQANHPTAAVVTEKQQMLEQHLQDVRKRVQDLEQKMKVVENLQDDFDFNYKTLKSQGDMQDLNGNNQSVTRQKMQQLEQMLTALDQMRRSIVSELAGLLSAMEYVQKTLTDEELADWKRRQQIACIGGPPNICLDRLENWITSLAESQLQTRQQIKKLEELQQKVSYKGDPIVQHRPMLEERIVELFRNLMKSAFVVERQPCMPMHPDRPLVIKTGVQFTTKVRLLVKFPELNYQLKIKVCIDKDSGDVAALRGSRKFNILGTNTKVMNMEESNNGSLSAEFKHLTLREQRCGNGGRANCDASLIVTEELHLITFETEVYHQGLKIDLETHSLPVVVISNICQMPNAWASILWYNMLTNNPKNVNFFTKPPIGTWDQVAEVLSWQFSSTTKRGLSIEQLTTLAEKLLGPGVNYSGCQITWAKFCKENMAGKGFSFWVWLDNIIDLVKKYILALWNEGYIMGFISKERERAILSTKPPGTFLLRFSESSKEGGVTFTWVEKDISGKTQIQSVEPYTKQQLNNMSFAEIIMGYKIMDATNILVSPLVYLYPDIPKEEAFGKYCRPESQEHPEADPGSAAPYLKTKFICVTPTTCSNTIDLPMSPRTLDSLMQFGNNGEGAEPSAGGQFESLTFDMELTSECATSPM
# Summary of the method: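 HepG2, MRTU-transfected, 24 h dosing. RNA → RT → PCR → FAM label → HpaI → CE. Bidirectional fit vs DMSO.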
# [8] = ATG_TA_CIS: Attagene CIS-FACTORIAL HepG2 Assay for human TA Basal Promoter (AID 2282964); details: HepG2 Attagene CIS-factorial TA basal promoter reporter; actives raise or lower the signal
# Summary of the method: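 Fluorescence from labelled RT-PCR reporter fragments, separated by capillary electrophoresis, gives the signal. Cells: HepG2 transiently carrying multiple reporter units, 24 h chemical dosing. Gain or loss relative to DMSO.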
# [9] = ATG_TCF_b_cat_CIS: Attagene CIS-FACTORIAL HepG2 Assay for human T-Cell-Factor with beta-catenin (TCF/b-cat) (AID 2282965); details: HepG2 TCF/beta-catenin cis-reporter transcription, actives raise or lower the signal
# Summary of the method: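 In this cis-format system, transfected HepG2 cells report endogenous transcription factor activity. Readout after 24 h exposure is reporter transcript abundance from RT-PCR and capillary electrophoresis, analysed for gain or loss of signal versus DMSO.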
# [10] = ATG_TAL_CIS: Attagene CIS-FACTORIAL HepG2 Assay for human TAL Basal Promoter (AID 2282966); details: HepG2 Attagene cis-factorial TAL promoter reporter; actives raise or lower the signal;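 also: background control endpoint measuring basal TAL promoter reporter mRNA not a specific factor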
# Summary of the method: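 Background-control endpoint: basal TAL promoter reporter transcripts in transiently transfected HepG2, measured 24 h after dosing. Read-out by RT-PCR with fluorescent primer extension and capillary electrophoresis; gain or loss of signal fitted relative to DMSO.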
# [11] = ATG_TGFb_CIS: Attagene CIS-FACTORIAL HepG2 Assay for human Transforming Growth Factor (TGF) (AID 2282967); details: HepG2 Attagene CIS TGFb reporter, mRNA transcription; actives raise or lower the signal
# Summary of the method: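 Bidirectional fitting relative to DMSO gave the endpoint. Underlying data: reporter mRNA from HepG2 cells carrying transiently transfected cis-regulated reporter constructs, harvested 24 h after dosing and analyzed by RT-PCR and capillary electrophoresis.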
# [12] = ATG_VDRE_CIS: Attagene CIS-FACTORIAL HepG2 Assay for human Vitamin D Receptor Element (VDRE) (AID 2282968); details: HepG2 VDRE cis-reporter transcription, actives raise or lower the signal
# Summary of the method: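 Steps: transfect HepG2 with multiple reporter transcription units; dose chemicals 24 h; isolate RNA; RT-PCR; label with 6-FAM primer extension; HpaI digest; capillary electrophoresis. Curves fitted both directions against DMSO.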
# [13] = target: X-box-binding protein 1 (Homo sapiens) (UniProt P17861); test: ATG_Xbp1_CIS: Attagene CIS-FACTORIAL HepG2 Assay for human X-box Binding Protein 1 (XBP1) (AID 2282972); details: HepG2 XBP1 cis-element reporter, Attagene multiplex; actives raise or lower the signal
# Sequence of X-box-binding protein 1 (Homo sapiens) (P17861 whole entry, looked up): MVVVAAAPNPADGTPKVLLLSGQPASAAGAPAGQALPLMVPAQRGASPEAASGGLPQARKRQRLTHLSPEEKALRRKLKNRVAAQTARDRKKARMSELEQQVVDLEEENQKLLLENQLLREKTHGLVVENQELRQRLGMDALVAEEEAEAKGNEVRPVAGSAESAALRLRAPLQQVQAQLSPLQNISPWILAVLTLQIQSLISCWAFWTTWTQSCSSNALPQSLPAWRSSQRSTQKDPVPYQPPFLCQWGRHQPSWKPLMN
# Summary of the method: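 Changes in reporter transcript abundance, read by RT-PCR and capillary electrophoresis, reflect endogenous transcription factor activity. Transfected HepG2 cells received compound for 24 hours; DMSO defined baseline for bidirectional analysis.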
# [14] = target: Transcriptional activator Myb (Homo sapiens) (UniProt P10242); test: ATG_Myb_CIS: Attagene CIS-FACTORIAL HepG2 Assay for human Myeloblastosis (Myb) Proto-Oncogene Transcription Factor (AID 2282986); details: HepG2 Attagene CIS-FACTORIAL Myb reporter transcription; actives raise or lower the signal
# Summary of the method: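 Fluorescence signals from capillary electrophoresis of RT-PCR-amplified reporter cDNA give the read-out. Cells: HepG2 transfected with multiple cis-regulated reporter units. Exposure lasts 24 hours; DMSO defines baseline for gain or loss of signal.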
# [15] = target: Nuclear respiratory factor 1 (Homo sapiens) (UniProt Q16656); test: ATG_NRF1_CIS: Attagene CIS-FACTORIAL HepG2 Assay for human Nuclear Respiratory Factor 1 (NRF1) Orphan Gene (AID 2282987); details: HepG2 NRF1 cis-element reporter, Attagene multiplex; actives raise or lower the signal
# Sequence of Nuclear respiratory factor 1 (Homo sapiens) (Q16656 whole entry, looked up): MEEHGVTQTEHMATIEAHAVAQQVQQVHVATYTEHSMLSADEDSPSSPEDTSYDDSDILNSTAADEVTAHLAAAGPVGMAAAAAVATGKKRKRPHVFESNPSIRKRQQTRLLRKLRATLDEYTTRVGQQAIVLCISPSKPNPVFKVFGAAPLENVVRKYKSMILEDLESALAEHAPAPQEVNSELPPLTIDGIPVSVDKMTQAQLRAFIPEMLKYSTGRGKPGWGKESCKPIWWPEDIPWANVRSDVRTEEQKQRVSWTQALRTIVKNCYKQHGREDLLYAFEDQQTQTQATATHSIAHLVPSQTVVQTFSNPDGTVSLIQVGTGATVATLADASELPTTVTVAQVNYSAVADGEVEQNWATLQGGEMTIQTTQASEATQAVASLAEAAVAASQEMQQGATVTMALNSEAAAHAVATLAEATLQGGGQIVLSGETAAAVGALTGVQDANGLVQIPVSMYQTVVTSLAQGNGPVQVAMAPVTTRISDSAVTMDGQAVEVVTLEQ
# Summary of the method: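 Transcriptional reporter readout, one component of a 52-endpoint multiplexed HepG2 panel. Exposure 24 h; mRNA detected via RT-PCR and fluorescent capillary electrophoresis; fitting in both directions against DMSO.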
# [16] = ATG_NFI_CIS: Attagene CIS-FACTORIAL HepG2 Assay for human Nuclear Factor I (NFI) (AID 2282989); details: HepG2 cis-regulatory reporter, NFI response element transcription; actives raise or lower the signal
# Summary of the method: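 Cells: human liver HepG2, transiently transfected with promoter-regulated reporter transcription units. Exposure 24 h. Detection: fluorescent RT-PCR products separated by capillary electrophoresis, normalised to DMSO negative control.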
# [17] = target: Myc proto-oncogene protein (Homo sapiens) (UniProt P01106); test: ATG_Myc_CIS: Attagene CIS-FACTORIAL HepG2 Assay for human Myelocytomatosis (Myc) Proto-Oncogene Transcription Factor (AID 2282990); details: HepG2, Attagene cis-reporter transcription factor activity; actives raise or lower the signal
# Sequence of Myc proto-oncogene protein (Homo sapiens) (P01106 whole entry, looked up): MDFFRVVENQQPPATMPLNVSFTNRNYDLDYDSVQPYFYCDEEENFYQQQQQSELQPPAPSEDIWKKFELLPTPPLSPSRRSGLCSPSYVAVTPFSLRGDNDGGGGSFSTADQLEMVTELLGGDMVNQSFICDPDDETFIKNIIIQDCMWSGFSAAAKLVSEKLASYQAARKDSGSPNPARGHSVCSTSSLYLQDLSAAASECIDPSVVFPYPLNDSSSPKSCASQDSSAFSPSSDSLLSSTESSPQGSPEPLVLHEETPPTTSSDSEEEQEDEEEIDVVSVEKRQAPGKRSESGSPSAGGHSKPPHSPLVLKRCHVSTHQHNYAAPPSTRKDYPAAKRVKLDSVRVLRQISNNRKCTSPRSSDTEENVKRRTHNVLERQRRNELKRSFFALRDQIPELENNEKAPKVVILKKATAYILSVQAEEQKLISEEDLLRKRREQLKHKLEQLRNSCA
# Summary of the method: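 DMSO-normalised, bidirectionally fitted reporter mRNA signal. HepG2 cells transfected with cis reporter constructs, treated 24 h; transcripts detected by RT-PCR, 6-FAM primer extension and CE.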
# [18] = ATG_NF_kB_CIS: Attagene CIS-FACTORIAL HepG2 Assay for human Nuclear Factor Kappa B (NF-kB) (AID 2282991); details: HepG2 Attagene cis-factorial NF-kB reporter mRNA; actives raise or lower the signal
# Summary of the method: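 HepG2, transient multi-reporter transfection, cis promoter elements (endogenous TFs). 24 h exposure. Total RNA → RT → PCR → 6-FAM label → HpaI → CE. Gain/loss vs DMSO.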
# [19] = ATG_Oct_MLP_CIS: Attagene CIS-FACTORIAL HepG2 Assay for human Octamer-Binding Transcription Factor (Oct) (AID 2282993); details: HepG2 Attagene cis-factorial Oct reporter, mRNA; actives raise or lower the signal
# Summary of the method: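 HepG2, transient MRTU transfection, cis promoter elements; 24 h dosing; RT-PCR/CE fluorescence read-out of reporter mRNA; fit both directions vs DMSO.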
# [20] = ATG_M_32_TRANS: Attagene TRANS-FACTORIAL HepG2 Assay for M32 Transcription Factor (Internal Marker) (AID 2282984; active = hit-call score of the fitted dose curve at least 0.9, where 1 is the maximum); details: HepG2 Attagene TRANS M32 internal marker reporter
# Summary of the method: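 After 24 h dosing of transfected HepG2 cells, total RNA was reverse-transcribed, reporter sequences PCR-amplified, 6-FAM labelled by primer extension and HpaI-digested before capillary electrophoresis. Signal increase over DMSO was fitted.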
smiles,measurement,setting,value
C[C@]12CCC(=O)C(O)=C1CC[C@@H]1[C@@H]2CC[C@]2(C)C(=O)CC[C@@H]12,outcome,[1],inactive
same,AC50,[2],31.2 µM (active)
same,outcome,[3],inactive
same,outcome,[4],inactive
same,outcome,[5],inactive
same,AC50,[6],27.6 µM (active)
same,outcome,[7],inactive
same,outcome,[8],inactive
same,outcome,[9],inactive
same,outcome,[10],inactive
same,outcome,[11],inactive
same,outcome,[12],inactive
same,outcome,[13],inactive
same,outcome,[14],inactive
same,outcome,[15],inactive
same,outcome,[16],inactive
same,outcome,[17],inactive
same,outcome,[18],inactive
same,outcome,[19],inactive
CC(C)C(=O)Cl,outcome,[1],inactive
same,outcome,[2],inactive
same,outcome,[3],inactive
same,outcome,[4],inactive
same,outcome,[5],inactive
same,outcome,[6],inactive
same,outcome,[8],inactive
same,outcome,[9],inactive
same,outcome,[10],inactive
same,outcome,[11],inactive
same,outcome,[12],inactive
same,outcome,[20],inactive
same,outcome,[14],inactive
same,outcome,[15],inactive
same,outcome,[16],inactive
same,outcome,[18],inactive
same,outcome,[19],inactive
O=C(CCN1CC1)OCC(CO)(COC(=O)CCN1CC1)COC(=O)CCN1CC1,outcome,[1],inactive
same,outcome,[2],inactive
same,outcome,[4],inactive
same,outcome,[5],inactive
same,outcome,[6],inactive
same,outcome,[8],inactive
same,outcome,[9],inactive
same,outcome,[10],inactive
same,outcome,[11],inactive
same,outcome,[13],inactive
same,outcome,[14],inactive
same,outcome,[15],inactive
same,outcome,[16],inactive
same,outcome,[18],inactive
same,outcome,[19],inactive
O=S(=O)(O)OOS(=O)(=O)O,outcome,[1],inactive
same,outcome,[2],inactive
same,outcome,[3],inactive
same,outcome,[4],inactive
same,outcome,[5],inactive
same,outcome,[6],inactive
same,outcome,[7],inactive
same,outcome,[8],inactive
same,outcome,[9],inactive
same,outcome,[10],inactive
same,outcome,[11],inactive
same,outcome,[12],inactive
same,outcome,[20],inactive
same,outcome,[14],inactive
same,outcome,[15],inactive
same,outcome,[16],inactive
same,outcome,[17],inactive
same,outcome,[18],inactive
same,outcome,[19],inactive
CCC(C)(C)O,outcome,[1],inactive
same,outcome,[2],inactive
same,outcome,[3],inactive
same,outcome,[4],inactive
same,outcome,[5],inactive
same,outcome,[6],inactive
same,outcome,[7],inactive
same,outcome,[8],inactive
same,outcome,[9],inactive
same,outcome,[10],inactive
same,outcome,[11],inactive
same,outcome,[12],inactive
same,outcome,[13],inactive
same,outcome,[20],inactive
same,outcome,[14],inactive
same,outcome,[15],inactive
same,outcome,[16],inactive
same,outcome,[17],inactive
same,outcome,[19],inactive
CC(=O)C=Cc1ccccc1,outcome,[1],inactive
same,outcome,[2],inactive
same,outcome,[3],inactive
same,AC50,[4],130 µM (active)
same,outcome,[5],inactive
same,outcome,[6],inactive
same,outcome,[7],inactive
same,outcome,[8],inactive
same,outcome,[9],inactive
same,outcome,[10],inactive
same,outcome,[11],inactive
same,AC50,[12],100 µM (active)
same,outcome,[13],inactive
same,AC50,[14],128 µM (active)
same,outcome,[15],inactive
same,outcome,[16],inactive
same,outcome,[17],inactive
same,AC50,[18],163 µM (active)
same,AC50,[19],100 µM (active)
CCCCCc1cc(O)cc(O)c1,outcome,[1],inactive
same,outcome,[2],inactive
same,outcome,[3],inactive
same,AC50,[4],146 µM (active)
same,outcome,[5],inactive
same,outcome,[6],inactive
same,AC50,[8],149 µM (active)
same,outcome,[9],inactive
same,AC50,[10],100 µM (active)
same,outcome,[11],inactive
same,AC50,[12],16 µM (active)
same,AC50,[13],51.7 µM (active)
same,outcome,[20],inactive
same,outcome,[14],inactive
same,outcome,[15],inactive
same,outcome,[16],inactive
same,outcome,[17],inactive
same,outcome,[18],inactive
same,AC50,[19],60.8 µM (active)
